From PubChem BioAssay AID588342 (National Center for Advancing Translational Sciences (NCATS), 2011)
The whole screen tested about 360,000 compounds, of which about 25,000 (6.9%) were called active. Another 9% or so got no clear call; they are omitted. The sample holds actives, similar compounds and a random draw of the others, so the mix is not that of the screen. A number with no mark means an inactive call. Calls come from the whole dose curve; as a rule, active = well fitted inhibition curve with a large enough effect; inconclusive = small, poorly fitted or top-dose-only effect; inactive = flat fitted curve, though single readings scatter.

Biological target: Luciferin 4-monooxygenase (Photinus pyralis) (UniProt P08659)
Test: qHTS profiling assay for firefly luciferase inhibitor/activator using purifed enzyme and Km concentrations of substrates (counterscreen for miR-21 project); note: nearly all actives have a fitted effect of over 55% in size;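 for activity change, negative = inhibition: plate controls were vehicle for no effect and reference inhibitor for full effect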
Conditions: purified FLuc, luminescence inhibition; series mostly up to 57.5 µM; activity change, negative = inhibition: at the top concentration
Procedure, shortened: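 Purified P. pyralis luciferase, 10 nM final, with Km-level 10 uM D-luciferin and 10 uM ATP in 50 mM Tris acetate pH 7.5, 10 mM Mg acetate, 0.01% Tween-20, 0.05% BSA; 6-point qHTS titration about 60 µM downward; luminescence read.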
Potency is the fitted concentration of half-maximal effect.

Chain of Luciferin 4-monooxygenase (Photinus pyralis) (P08659 whole entry, looked up): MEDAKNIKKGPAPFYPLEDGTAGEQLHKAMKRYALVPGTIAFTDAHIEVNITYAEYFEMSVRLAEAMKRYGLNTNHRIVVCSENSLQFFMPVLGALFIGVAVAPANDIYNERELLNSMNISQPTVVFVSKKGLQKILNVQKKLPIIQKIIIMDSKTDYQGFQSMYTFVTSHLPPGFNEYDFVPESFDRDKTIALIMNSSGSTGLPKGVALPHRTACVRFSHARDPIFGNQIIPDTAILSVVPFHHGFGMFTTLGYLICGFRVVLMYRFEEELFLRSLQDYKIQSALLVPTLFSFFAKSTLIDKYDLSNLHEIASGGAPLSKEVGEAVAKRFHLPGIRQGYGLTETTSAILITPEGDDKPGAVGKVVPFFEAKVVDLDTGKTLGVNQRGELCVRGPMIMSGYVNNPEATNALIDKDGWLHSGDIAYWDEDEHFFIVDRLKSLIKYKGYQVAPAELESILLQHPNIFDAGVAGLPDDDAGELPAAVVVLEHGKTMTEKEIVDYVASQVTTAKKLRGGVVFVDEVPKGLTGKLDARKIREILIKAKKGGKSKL

Row | SMILES | activity change, negative = inhibition | Potency
1 | O=C(Nc1ccc(O)c(-c2nc3ccccc3o2)c1)c1ccc(-c2cccc(Cl)c2)o1 | 3.47% | 
2 | COc1ccc(Cl)cc1N(C)C(=O)c1cc2c(=O)oc3ccc(C)cc3c2s1 | 0.493% | 
3 | Cc1ccc(CNS(=O)(=O)c2ccc(C(=O)N(C)C)s2)cc1 | -9.37% | 
4 | CCCCNC(=O)Cn1nc(C)c(S(=O)(=O)N2CCOCC2)c1C | 6.35% | 
5 | O=C(CCNC(=O)c1ccc(Br)cc1)Nc1cccc(S(=O)(=O)N2CCCCC2)c1 | -4.3% | 
6 | CCN(CC)S(=O)(=O)c1ccc(Cl)c(C(=O)NCCN2CCOCC2)c1 | -0.0874% | 
7 | O=C(NCc1cccnc1)c1nc(-c2cccs2)no1 | 3.45% | 
8 | O=C(O)c1ccc(/C=C2\SC(=S)N(NC(=O)c3ccc(Br)cc3)C2=O)cc1 | -14.6% | 
9 | CCc1ccc(-c2nn(-c3ccccc3C)cc2C(=O)N2CCN(C3CCS(=O)(=O)C3)CC2)cc1 (configuration not stated) | 2.23% | 
10 | O=C(NCCc1ccc(Cl)cc1)c1ccc2nc(CCc3ccccc3)oc2c1 | 1.26% | 
11 | COc1ccc(-c2nc3c4ccccc4n(CC(=O)Nc4ccc(C(C)=O)cc4)c(=O)n3n2)cc1 | 5.2% | 
12 | Cc1ccc2nc(/C(C#N)=C/c3ccc(-c4ccc(C(=O)OC(C)C)cc4)o3)[nH]c2c1 | -19.6% | 
13 | COCCN(C(=O)C(C)C)c1nnc(-c2ccc(C(C)(C)C)cc2)s1 |  | 15.1 µM (active)
14 | CCCCOc1ccc(Cn2c(=O)oc3ccc(C)cc32)cc1OC | -11.5% | 
15 | CCc1nn(CC(=O)Nc2cc(C)cc(C)c2)c(=O)c2cc3sccc3n12 | -9% | 
16 | CCCNc1ncnc2c1c(-c1ccccc1)cn2-c1ccc(OCC)cc1 | -5.23% | 
17 | CCOC(=O)/C(C#N)=C/c1ccc(OCC(=O)Nc2ccccc2)c(OC)c1 | -13.1% | 
18 | CCn1c(=O)cc(OCC(=O)Nc2cc(Cl)c(OC)cc2OC)c2ccccc21 | -0.432% | 
19 | CCOc1ccc(NC(=O)Nc2ccc(N(C)C(C)=O)cc2)cc1 | 0.16% | 
20 | O=CN1CCN(C(=O)c2ccc3c(c2)OCO3)CC1 | -6.7% | 
21 | COc1ccc(-c2cc(C(=O)NCCCn3ccnc3)no2)cc1 | -16.1% | 
22 | CC(=NCc1ccco1)c1c(C(F)(F)F)[nH]n(-c2nc3ccccc3s2)c1=O |  | 7.57 µM (active)
23 | O=C(Nc1nc2ccccc2s1)c1ccc2c(c1)OCO2 |  | 0.301 µM (active)
24 | CCOc1ccc(S(=O)(=O)N(CC(=O)NCCSCc2ccc(C)cc2)c2ccccc2)cc1 | 0.976% | 
25 | Cc1cc(C)c2oc(-c3cccc(NC(=O)c4cccc(F)c4)c3C)nc2c1 |  | 0.849 µM (active)
26 | CC(OC(=O)c1ccccc1N1C(=O)C2C3CCC(C3)C2C1=O)C(=O)c1ccccc1 (configuration not stated) | 4.19% | 

Row | SMILES | activity change, negative = inhibition | Potency
27 | CCN(CC)S(=O)(=O)c1ccc(N2CCOCC2)c(NC(=O)C(C)Oc2ccc(F)cc2)c1 (configuration not stated) | 4.08% | 
28 | COc1ccc2c(c1)c(N1CCCC1=O)c(C(=O)Nc1ccccc1C(F)(F)F)n2C | -1.46% | 
29 | CCCC(=O)Nc1ccc(NC(=O)c2sc3ccccc3c2Cl)cc1 | -7.06% | 
30 | O=C(CCOc1ccccc1)N(Cc1cccnc1)c1nc2ccc(Cl)cc2s1 | -5.41% | 
31 | O=C(NCCc1ccccc1)c1ccc2c(c1)N(Cc1ccccc1)C(=O)c1ccccc1S2(=O)=O | -0.938% | 
32 | Cc1ccc(Nc2c(-c3ccc(Cl)cc3)nc3sccn23)c(C)c1 | 1.53% | 
33 | Cc1ccsc1C(=O)NC1CCCCC1C (configuration not stated) | -4.61% | 
34 | Cc1cccc(NC(=O)CSc2nc3c(c(=O)[nH]2)CCCC3)c1C | 1.26% | 
35 | CN(Cc1ccccc1)C(=O)c1cc2c(=O)n(C)c3ccccc3c2s1 | -13.9% | 
36 | O=S1(=O)C=C(SCCN2CCCC2)c2ccccc21 | -2.28% | 
37 | Cc1ccc(-n2nc(C)c3c(C)cc(=O)n(CC(=O)Nc4ccc(C(C)C)cc4)c32)cc1 | -0.504% | 
38 | COc1cc(OC)c(C(=O)Nc2ccc(N(C)C)cc2)cc1OC |  | 10.7 µM (active)
39 | C(=N\n1cnnc1)/c1cccnc1 | 0.209% | 
40 | COC(=O)c1ccc(NC(=O)c2cc(S(=O)(=O)N3CCC(C)CC3)cn2C)cc1 | 0.945% | 
41 | CCn1nc(C)c(/C=N/NC(=O)Cc2ccc(Cl)cc2)c1C |  | 15.1 µM (active)
42 | CCCCCn1c(CCNC(=O)c2ccc(F)cc2)nc2ccccc21 | -3.86% | 
43 | Cc1cccc(-n2ncc(C(=O)N3CCC(C)CC3)c2C2CCN(C(=O)OC(C)(C)C)CC2)c1 | -2.75% | 
44 | Cc1ccc(C(=O)COC(=O)CCN2C(=O)C3C4CCC(C4)C3C2=O)cc1C (configuration not stated) |  | 10.7 µM (active)
45 | O=C(Nc1cc(C(F)(F)F)ccc1Cl)c1cc2nc(-c3ccc4c(c3)OCO4)cc(C(F)(F)F)n2n1 | 4.73% | 
46 | Cc1ccc(CCNC(=O)Cn2c(-c3cccs3)cc3cc(F)ccc32)cc1 | -1.98% | 
47 | COc1ccc(-n2c(C)nc3c(cnn3-c3ccc(F)cc3)c2=O)cc1 | 3.47% | 
48 | O=[N+]([O-])c1ccc(N/N=C2/CCCCC2c2ccccn2)c([N+](=O)[O-])c1 (configuration not stated) | -12.6% | 
49 | Cc1ccc(NC(=O)CSc2nc(CSc3ccc(C)cc3)cc(=O)[nH]2)cc1 |  | 21.3 µM (active)
50 | Cc1c(Cl)cccc1NC(=O)C(=O)NCCc1csc2nc(-c3ccccc3F)nn12 | -6.1% | 
51 | Cc1cccc[n+]1CC(=O)c1ccccc1 | -0.244% | 
52 | CC(C)CN(C(=O)c1ccc2c(c1)OCO2)C1CCS(=O)(=O)C1 (configuration not stated) | 0.66% | 

Row | SMILES | activity change, negative = inhibition | Potency
53 | COc1ccc(NC(=O)CC2COc3ccccc3O2)c(OC)c1 (configuration not stated) | -1.63% | 
54 | Fc1cccc(Cc2noc(CN3CCN(c4cnccn4)CC3)n2)c1 | 2.61% | 
55 | O=C(NCCC1=CCCCC1)c1ccc2c(c1)N(Cc1ccccc1F)C(=O)c1ccccc1S2(=O)=O | -0.544% | 
56 | O=C(C1CCCN(S(=O)(=O)c2cccc3nonc23)C1)N1CCN(c2ccccc2F)CC1 (configuration not stated) | -8.46% | 
57 | CCOC(=O)CN1C(=O)N[C@@H](c2ccc(Br)cc2)C(C(C)=O)=C1C | -0.544% | 
58 | CCOc1ccc(OCC)c(NS(=O)(=O)c2ccc3[nH]c(=O)ccc3c2)c1 | -2.85% | 
59 | CCN1CCN(CCCNC(=O)c2cnn(-c3ccc(C)cc3C)c2C2CCN(C(=O)OC(C)(C)C)CC2)CC1 | -2.56% | 
60 | CC(C)Oc1ccc(S(=O)(=O)N2CCOCC2)cc1NC(=O)C1CCCC1 | 0.0682% | 
61 | CC1(C)N=C(SCc2ccccc2Cl)c2ccccc2N1 | -13.1% | 
62 | O=C(CSCc1ccc(Cl)cc1)N1CCCCC1 |  | 16.9 µM (active)
63 | Cc1ccc(-n2c3nc(=O)[nH]c(=O)c-3cc3c(Cl)cccc32)cc1 | -3.15% | 
64 | CC(C)(C)C(=O)Nc1ccc(-c2cn3cccnc3n2)cc1 |  | 7.57 µM (active)
65 | Cc1ccc(C(=O)NCC(=O)OCC(=O)Nc2cccc(S(=O)(=O)N3CCCC3)c2)cc1C |  | 9.53 µM (active)
66 | CCOC(=O)NC(=O)CSc1nnc(SCCC(=O)O)s1 | 2.64% | 
67 | c1ccc2sc(NN=C3CCCC3)nc2c1 |  | 2.69 µM (active)
68 | CCOc1ccc(CNC(=O)c2ccc(CS(=O)c3ccccc3)o2)cc1 (configuration not stated) | -8.55% | 
69 | O=C(O)C1CCCN1S(=O)(=O)c1ccc(Br)cc1 (configuration not stated) | -2.95% | 
70 | C=CCNC(=S)N1CCN(CCN=Cc2c(C)[nH]n(-c3ccc([N+](=O)[O-])cc3)c2=O)CC1 | -6.74% | 
71 | Cc1ccc(OCCSc2nc3ccc(NC(=O)COc4ccc(C)cc4)cc3s2)cc1 | 1.87% | 
72 | O=C1CC(c2ccccc2)=NN1c1ccc([N+](=O)[O-])cc1 |  | 13.5 µM (active)
73 | CCCC(=O)N(CCN1CCOCC1)c1nc2ccc(OCC)cc2s1 | -9.15% | 
74 | O=C(Nc1ccc(F)cc1)C(=O)c1cn(CC(=O)N2CCOCC2)c2ccccc12 |  | 2.69 µM (active)
75 | CCOC(=O)c1c(S(=O)(=O)N2CCC(C(=O)NCc3ccccc3OC)CC2)c(C)n(C)c1C | 2.97% | 
76 | Cc1ccc(Cl)cc1NC(=O)/C(C#N)=C\c1cn(Cc2ccc(F)cc2)c2ccccc12 | 0.524% | 
77 | C#CCOc1ccc(C2CC(=O)Nc3c2c(C)nn3-c2nc(C)cc(C)n2)cc1 (configuration not stated) | -14% | 
78 | CC(=O)Nc1ccc(NC(=O)CSc2nnc3c4cc(Br)ccc4n(C)c3n2)cc1 | 0.306% | 

Row | SMILES | activity change, negative = inhibition | Potency
79 | CCc1ccc(NC(=O)CSc2nc3c([nH]c4ccccc43)c(=O)n2-c2cccc(OC)c2)cc1 | -3.31% | 
80 | Cc1ccc(-c2cn3c(n2)sc2cc(C(=O)NCCCc4ccccc4)ccc23)cc1 | -7.52% | 
81 | COc1ccc(Cl)cc1NC(=O)c1sc2nc3c(cc2c1N)CN(C)CC3 | -1.38% | 
82 | CCOC(=O)c1cc2c(=O)n3ccccc3nc2n(CCCOC)c1=NC(=O)C(C)Oc1ccccc1 (configuration not stated) | 1.01% | 
83 | CCCOc1ccc(C(=O)Nc2ccc3oc(-c4cccc(Cl)c4Cl)nc3c2)cc1 | -4.27% | 
84 | CCOC(=O)/C=c1\s/c(=C\c2ccc(C#N)cc2)c(=O)n1CC(=O)Nc1cccc(C)c1C | 2.08% | 
85 | Cc1ccc(S(=O)(=O)N(C)CC(=O)OCC(=O)Nc2ccccc2)cc1 | -3.85% | 
86 | CCOC(=O)CSc1nc2ccc(C)cc2[nH]1 |  | 16.9 µM (active)
87 | COCCCNC(NC(=O)c1ccc(C)cc1)C(Cl)(Cl)Cl (configuration not stated) | -0.651% | 
88 | NC(=O)Cc1nc2scc(-c3ccc(Cl)cc3)c2c(=O)[nH]1 | 0.326% | 
89 | CC(=O)c1sc(N)nc1C | 2.76% | 
90 | COc1cc(/C=C2/C(=O)NN(c3ccc(F)cc3)C2=O)cc([N+](=O)[O-])c1O |  | 26.9 µM (active)
91 | CC(=O)c1cc2c(cc1N)OCO2 | 3.19% | 
92 | COC(=O)c1sc(NC(=O)c2csc3c2CCCC3)nc1C |  | 2.39 µM (active)
93 | O=C(CCc1cn(Cc2ccc(F)cc2)c2ccccc12)NC1CCCCC1 | -1.23% | 
94 | CCC1CCCCN1C(=O)Cn1c(=O)n(CCCCCC(=O)NCc2ccccc2)c(=O)c2sccc21 (configuration not stated) | -16.2% | 
95 | Cc1cc(Cl)ccc1OCCCC(=O)NCc1ccncc1 | -4.06% | 
96 | CC(=O)Nc1ccc(NC(=O)c2cc3sccc3n2Cc2ccc(F)cc2)cc1 | -7.58% | 
97 | CCOC(=O)c1sc(NC(=O)c2ccncc2)nc1C |  | 19 µM (active)
98 | CNC(=O)COC(=O)c1cc(-c2ccc(OC)cc2)nc2ccccc12 |  | 5.36 µM (active)
99 | Cc1ccc2nc(SCC(=O)NC3CCCC3)[nH]c2c1 | 5.01% | 
100 | CNC(=O)c1csc(-c2ccccc2)n1 | -4.97% | 
101 | COc1cc(/C=C(\C#N)c2nc3ccccc3[nH]2)ccc1O |  | 4.78 µM (active)
102 | CC(=O)Oc1ccc(-c2nc3c(C)cccc3c(=O)o2)cc1 | -16.3% | 
